Results taken from the supplement of paper PMC8728848.
Only a selection was taken, and the strongest signals are over-represented in it overall.

Experiments:
Assay in all cases: glycan array binding signal (z-score within array); higher = stronger binding
Settings in all cases: glycan notation: IUPAC condensed, linker removed
[1] = molecular target: Fuc(a1-2)Gal(b1-3)GalNAc(a1-3)[Fuc(a1-2)]Gal(b1-4)Glc
Method in brief: (§1)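 The Consortium for Functional Glycomics database supplied 3228 glycan arrays, of which those lacking an available protein sequence were dropped. The binding signal, a within-array Z-score, was averaged across arrays of the same protein sequence and across linkers. Negative scores can be read as non-binding.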

[2] = molecular target: Fuc(a1-2)Gal(b1-3)GlcNAc(b1-3)[Gal(b1-4)GlcNAc(b1-6)]Gal(b1-4)Glc
Method in brief: as §1

[3] = molecular target: Fuc(a1-2)Gal(b1-3)GlcNAc(b1-3)[Neu5Ac(a2-6)Gal(b1-4)GlcNAc(b1-6)]Gal(b1-4)Glc
Method in brief: as §1

[4] = molecular target: Fuc(a1-2)Gal(b1-3)[Fuc(a1-4)]GlcNAc
Method in brief: as §1

[5] = molecular target: Fuc(a1-2)Gal(b1-4)Glc6S
Method in brief: as §1

[6] = molecular target: Fuc(a1-2)Gal(b1-4)[Fuc(a1-3)]GlcNAc(b1-3)GalNAc
Method in brief: as §1

[7] = molecular target: Fuc(a1-2)Gal3S(b1-4)GlcNAc
Method in brief: as §1

[8] = molecular target: Fuc(a1-2)Gal6S(b1-4)Glc
Method in brief: as §1

[9] = molecular target: Fuc(a1-2)[GalNAc(a1-3)]Gal
Method in brief: as §1

[10] = molecular target: Fuc(a1-2)[GalNAc(a1-3)]Gal(b1-3)GlcNAc(b1-6)GalNAc
Method in brief: as §1

[11] = molecular target: Fuc(a1-2)[GalNAc(a1-3)]Gal(b1-4)Glc
Method in brief: as §1

[12] = molecular target: Fuc(a1-2)[GalNAc(a1-3)]Gal(b1-4)GlcNAc
Method in brief: as §1

[13] = molecular target: Fuc(a1-2)[GalNAc(a1-3)]Gal(b1-4)[Fuc(a1-3)]GlcNAc(b1-3)GalNAc
Method in brief: as §1

[14] = molecular target: Fuc(a1-3)[Gal(b1-4)]GlcNAc(b1-2)Man
Method in brief: as §1

[15] = molecular target: Fuc(a1-3)[Gal(b1-4)]GlcNAc(b1-4)Gal(b1-4)[Fuc(a1-3)]GlcNAc
Method in brief: as §1

[16] = molecular target: Fuc(a1-3)[Gal3S(b1-4)]GlcNAc6S
Method in brief: as §1

[17] = molecular target: Fuc(a1-4)GlcNAc
Method in brief: as §1

[18] = molecular target: Gal(a1-3)Gal(b1-3)GlcNAc
Method in brief: as §1

[19] = molecular target: Gal(a1-3)Gal(b1-4)Glc
Method in brief: as §1

[20] = molecular target: Gal(a1-4)Gal(b1-3)GlcNAc(b1-2)Man(a1-3)[Gal(a1-4)Gal(b1-3)GlcNAc(b1-2)Man(a1-6)]Man(b1-4)GlcNAc(b1-4)GlcNAc
Method in brief: as §1

[21] = molecular target: Gal(a1-4)GlcNAc
Method in brief: as §1

[22] = molecular target: Gal(b1-2)Gal
Method in brief: as §1

[23] = molecular target: Gal(b1-3)GlcNAc(b1-3)Gal(b1-4)GlcNAc(b1-3)Gal(b1-4)GlcNAc(b1-2)[Gal(b1-3)GlcNAc(b1-3)Gal(b1-4)GlcNAc(b1-3)Gal(b1-4)GlcNAc(b1-6)]Man(a1-6)[Gal(b1-3)GlcNAc(b1-3)Gal(b1-4)GlcNAc(b1-3)Gal(b1-4)GlcNAc(b1-2)Man(a1-3)]Man(b1-4)GlcNAc(b1-4)[Fuc(a1-6)]GlcNAc
Method in brief: as §1

[24] = molecular target: Gal(b1-3)GlcNAc(b1-3)Gal(b1-4)[Fuc(a1-3)]GlcNAc(b1-6)[Gal(b1-3)GlcNAc(b1-3)]Gal(b1-4)Glc
Method in brief: as §1

[25] = molecular target: Gal(b1-3)GlcNAc(b1-3)GalNAc
Method in brief: as §1

[26] = molecular target: Gal(b1-4)GlcNAc(b1-3)Gal(b1-3)GlcNAc
Method in brief: as §1

[27] = molecular target: Gal(b1-4)GlcNAc(b1-3)GalNAc
Method in brief: as §1

[28] = molecular target: Gal(b1-4)GlcNAc(b1-6)[Gal(b1-3)]GalNAc
Method in brief: as §1

[29] = molecular target: GalNAc(a1-3)GalNAc
Method in brief: as §1

[30] = molecular target: GalNAc(a1-3)GalNAc(a1-3)Gal(a1-4)Gal(b1-4)GlcNAc
Method in brief: as §1

[31] = molecular target: GalNAc(a1-3)GalNAc(b1-3)Gal(a1-4)Gal(b1-4)Glc
Method in brief: as §1

[32] = molecular target: GalNAc(b1-4)GlcNAc6S
Method in brief: as §1

[33] = molecular target: GlcNAc(a1-4)Gal(b1-4)GalNAc
Method in brief: as §1

[34] = molecular target: GlcNAc(a1-4)Gal(b1-4)GlcNAc(b1-3)Gal(b1-4)[Fuc(a1-3)]GlcNAc(b1-3)Gal(b1-4)[Fuc(a1-3)]GlcNAc
Method in brief: as §1

[35] = molecular target: GlcNAc(b1-2)[GlcNAc(b1-4)]Man(a1-3)[GlcNAc(b1-4)][GlcNAc(b1-2)Man(a1-6)]Man(b1-4)GlcNAc(b1-4)GlcNAc
Method in brief: as §1

[36] = molecular target: GlcNAc(b1-3)Gal(b1-4)GlcNAc(b1-3)Gal(b1-4)GlcNAc(b1-3)Gal(b1-4)GlcNAc(b1-3)Gal(b1-4)GlcNAc(b1-2)[GlcNAc(b1-3)Gal(b1-4)GlcNAc(b1-3)Gal(b1-4)GlcNAc(b1-3)Gal(b1-4)GlcNAc(b1-3)Gal(b1-4)GlcNAc(b1-6)]Man(a1-6)[GlcNAc(b1-3)Gal(b1-4)GlcNAc(b1-3)Gal(b1-4)GlcNAc(b1-3)Gal(b1-4)GlcNAc(b1-3)Gal(b1-4)GlcNAc(b1-2)Man(a1-3)]Man(b1-4)GlcNAc(b1-4)[Fuc(a1-6)]GlcNAc
Method in brief: as §1

[37] = molecular target: GlcNAc(b1-3)Gal(b1-4)GlcNAc(b1-3)GalNAc
Method in brief: as §1

[38] = molecular target: GlcNAc(b1-3)GalNAc
Method in brief: as §1

[39] = molecular target: GlcNAc(b1-4)Gal(b1-4)GlcNAc
Method in brief: as §1

[40] = molecular target: Kdn(a2-3)Gal(b1-3)GlcNAc
Method in brief: as §1

[41] = molecular target: Man(a1-2)Man(a1-2)Man(a1-6)[Man(a1-3)]Man
Method in brief: as §1

[42] = molecular target: MurNAc(b1-4)GlcNAc
Method in brief: as §1

[43] = molecular target: Neu5Ac(a2-3)GalNAc
Method in brief: as §1

[44] = molecular target: Neu5Ac(a2-3)[GalNAc(b1-4)]Gal(b1-4)Glc
Method in brief: as §1

[45] = molecular target: Neu5Ac(a2-3)[GalNAc(b1-4)]Gal(b1-4)GlcNAc
Method in brief: as §1

[46] = molecular target: Neu5Ac(a2-6)Gal(b1-4)GlcNAc
Method in brief: as §1

[47] = molecular target: Neu5Ac(a2-6)Gal(b1-4)GlcNAc(b1-2)Man
Method in brief: as §1

[48] = molecular target: Neu5Ac(a2-6)Gal(b1-4)GlcNAc(b1-2)Man(a1-3)Man(b1-4)GlcNAc(b1-4)GlcNAc
Method in brief: as §1

[49] = molecular target: Neu5Ac(a2-6)Gal(b1-4)GlcNAc(b1-2)Man(a1-6)[Gal(b1-4)GlcNAc(b1-2)Man(a1-3)]Man(b1-4)GlcNAc(b1-4)GlcNAc
Method in brief: as §1

[50] = molecular target: Neu5Ac(a2-6)Gal(b1-4)GlcNAc6S
Method in brief: as §1

[51] = molecular target: Neu5Ac(a2-8)Neu5Ac(a2-3)[Gal(b1-3)GalNAc(b1-4)]Gal(b1-4)Glc
Method in brief: as §1

[52] = molecular target: Neu5Ac(a2-8)Neu5Ac(a2-8)Neu5Ac(a2-8)Neu5Ac(a2-3)[GalNAc(b1-4)]Gal(b1-4)Glc
Method in brief: as §1

B1: DBA (Dolichos biflorus) (protein)
chain: ANIQSFSFKNFNSPSFILQGDATVSSGKLQLTKVKENGFPLRFPSGRAFYSSPIQIYDKFTGAVASWATSFTVKISAPSKASFADGIAFALVPVGSEPRRNGGYLGVFDSDVYNNSAQTVAVEFDTLSNSGWDPSMKHIGIDVNSIKSIATVSWDLANGENAEILITYNAATSLLVVSLVHPSRRTSYILSERVDITNELPEYVGVGFSATTGLSEGYIETHDVLSWSFASRLPDDSTAEPLDLARYLVRNVL
[1]
  glycan array binding signal (z-score): -0.133
[2]
  glycan array binding signal (z-score): -0.099
[3]
  glycan array binding signal (z-score): -0.152
[4]
  glycan array binding signal (z-score): -0.142
[5]
  glycan array binding signal (z-score): -0.09
[6]
  glycan array binding signal (z-score): 0.449
[7]
  glycan array binding signal (z-score): -0.041
[8]
  glycan array binding signal (z-score): 0.346
[9]
  glycan array binding signal (z-score): 0.024
[10]
  glycan array binding signal (z-score): -0.113
[11]
  glycan array binding signal (z-score): 0.577
[12]
  glycan array binding signal (z-score): 0.575
[13]
  glycan array binding signal (z-score): 0.333
[14]
  glycan array binding signal (z-score): -0.116
[15]
  glycan array binding signal (z-score): -0.19
[16]
  glycan array binding signal (z-score): -0.015
[17]
  glycan array binding signal (z-score): -0.115
[18]
  glycan array binding signal (z-score): -0.124
[19]
  glycan array binding signal (z-score): -0.119
[20]
  glycan array binding signal (z-score): -0.059
[21]
  glycan array binding signal (z-score): -0.126
[22]
  glycan array binding signal (z-score): -0.113
[23]
  glycan array binding signal (z-score): 0.071
[24]
  glycan array binding signal (z-score): -0.1
[25]
  glycan array binding signal (z-score): -0.126
[26]
  glycan array binding signal (z-score): -0.125
[27]
  glycan array binding signal (z-score): -0.144
[28]
  glycan array binding signal (z-score): -0.121
[29]
  glycan array binding signal (z-score): 12.1
[30]
  glycan array binding signal (z-score): 12.5
[31]
  glycan array binding signal (z-score): 13.4
[32]
  glycan array binding signal (z-score): 1.8
[33]
  glycan array binding signal (z-score): -0.085
[34]
  glycan array binding signal (z-score): -0.007
[35]
  glycan array binding signal (z-score): -0.133
[36]
  glycan array binding signal (z-score): -0.1
[37]
  glycan array binding signal (z-score): -0.139
[38]
  glycan array binding signal (z-score): -0.101
[39]
  glycan array binding signal (z-score): -0.16
[40]
  glycan array binding signal (z-score): -0.169
[41]
  glycan array binding signal (z-score): -0.081
[42]
  glycan array binding signal (z-score): -0.119
[43]
  glycan array binding signal (z-score): -0.165
[44]
  glycan array binding signal (z-score): 4.19
[45]
  glycan array binding signal (z-score): 3.09
[46]
  glycan array binding signal (z-score): -0.103
[47]
  glycan array binding signal (z-score): -0.127
[48]
  glycan array binding signal (z-score): -0.098
[49]
  glycan array binding signal (z-score): -0.144
[50]
  glycan array binding signal (z-score): -0.118
[51]
  glycan array binding signal (z-score): -0.124
[52]
  glycan array binding signal (z-score): -0.104
